In PubChem BioAssay AID652039 (The Scripps Research Institute Molecular Screening Center, 2013):
About 3,300 (0.89%) of roughly 370,000 compounds were called active. Shown is part of a subset that was picked to be rich in actives. A number with no mark means an inactive call.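 How the source made its calls: active means activation above the mean of all tested compounds plus 3 SD, computed per campaign excluding outliers beyond control limits (cut at about 13% in these data); inactive means the rest.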

Molecular target: Kallikrein-7 (Homo sapiens) (UniProt P49862)
Assay: activation of human kallikrein-7 proenzyme – biochemical, fluorescence intensity, primary screen (AID 652039)
Details: purified proKLK7, EDANS-DABCYL substrate fluorescence; at 7 µM; stronger effect = higher value; 100% is mature enzyme control, 0% vehicle

Chain of Kallikrein-7 (Homo sapiens) (P49862 whole entry, looked up): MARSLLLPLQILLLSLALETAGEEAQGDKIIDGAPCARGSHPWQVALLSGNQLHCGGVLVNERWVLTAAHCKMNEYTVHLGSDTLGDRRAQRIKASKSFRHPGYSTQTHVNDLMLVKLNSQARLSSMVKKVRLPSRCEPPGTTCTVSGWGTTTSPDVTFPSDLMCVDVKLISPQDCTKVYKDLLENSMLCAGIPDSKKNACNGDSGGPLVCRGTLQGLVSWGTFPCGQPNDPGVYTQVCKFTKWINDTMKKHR

SMILES	activation
COC(=O)C1=CN(C)C=C(C(=O)OC)C1c1ccc(Cl)cc1Cl	0.08%
COc1cccc2oc(CCc3ccccc3)cc(=O)c12	2.15%
CCC(=O)Nc1c(S(=O)(=O)c2ccccc2)c2nc3ccccc3nc2n1Cc1ccccc1	-55%
O=S1(=O)c2c(cccc2N2CC[C@H](O)C2)O[C@@H]2CCN1C2	-0.53%
O=C(NC1CCC1)c1ccc(C#Cc2cccc(F)c2)c[n+]1[O-]	-0.32%
CC(=O)N1CCc2cc(S(=O)(=O)NCCC(=O)N3CCCC3)ccc21	0.03%
CC(CCN1CCC(C(O)(c2ccccc2)c2ccccc2)CC1)Oc1ccc(Cl)cc1 (configuration not stated)	-0.05%
Cc1cc2oc3ccc(NCCC4CCCN4C)cc3c(=O)c2cc1C (configuration not stated)	0.31%
COc1cc(C(=O)OC2CCOC2=O)c([N+](=O)[O-])cc1OC (configuration not stated)	-0.39%
Cc1cc(=O)oc2c3c(cc(OCC(=O)NCC(O)c4ccccc4)c12)OC(C)(C)CC3 (configuration not stated)	-10.6%
COC(=O)c1cccc(Cn2ccc3ccc(-c4ccc5ccn(C(=O)c6ccccc6C)c5c4)cc32)c1	-10.5%
Cc1cc(C)nc(Nc2n[nH]c(-c3ccccc3N)n2)n1	6.37%
COc1ccc(C(=O)OCCN(C)C2CN(Cc3cn(Cc4cccc(C)c4)nn3)S(=O)(=O)C2)cc1OC (configuration not stated)	0%
CN(C(=O)C1CCOC1)c1nnc(-c2cccnc2)s1 (configuration not stated)	1.7%
COC(=O)c1cc(S(=O)(=O)N2CCN(c3ccccc3C)CC2)cn1C	0.47%
O=C(OC1CCOC1=O)c1ccc(-c2nc3ccccc3s2)s1 (configuration not stated)	25.6% (active)
O=C(NCC1COc2ccccc2O1)c1ccc(NC(=O)c2cc(F)ccc2F)cc1 (configuration not stated)	1.38%
COC(=O)Cc1cc(=O)oc2c(C)c(O)ccc12	66% (active)
CCOc1ccc(N(CC(=O)Nc2c(C)n(C)n(-c3ccccc3)c2=O)S(=O)(=O)c2ccc(Cl)s2)cc1	-0.38%
CC(C)CCNc1nc(N2CCCC2)c2c(c1C#N)CCN(C)C2	-0.46%
COc1ccc(-n2c(COc3ccccc3)nnc2SCC(=O)Nc2ccc3c(c2)OCO3)cc1	0.59%
CCCSc1ncccc1C(=O)O	0.67%

SMILES	activation
C/C=C(/C)C(=O)OC1Cc2c(ccc3ccc(=O)oc23)OC1(C)C (configuration not stated)	0.3%
Clc1ccc(C(Cn2ccnc2)OCc2ccsc2Cl)c(Cl)c1 (configuration not stated)	0.44%
CCOC(=O)C1=C(C)NC2=C(C(=O)CC(C)(C)C2)C1c1ccc2c(c1)OCO2 (configuration not stated)	0.13%
COC(=O)C[C@@H]1CC[C@@H]2[C@H](COc3ccc(NC(=O)c4cccc(F)c4)cc3C(=O)N2C)O1	-0.18%
CCCn1nc2cc(C(=O)NCc3ccccc3)ccc2c1OCC	9.49%
C[C@H](C(=O)N(C)c1ccccc1)[C@@H](O)c1ccc(Cl)cc1	0.11%
COc1ccc(CCNC(=O)c2cc3sccc3n2C)cc1OC	-0.31%
O=C(COc1ccc2c3c(c(=O)oc2c1)CCCC3)NCC(O)c1ccccc1 (configuration not stated)	-0.24%
c1csc(-c2nnc(SCc3nc4ccccc4[nH]3)o2)c1	1.12%
O=C(CN1CCCc2ccccc21)NCc1ccc(F)cc1	-0.07%
O=C(CSc1nc2sc3c(c2c(=O)n1-c1ccccc1)CCCC3)NN=Cc1ccc(OCc2ccccc2)cc1	-0.01%
C=CCN1C(=O)[C@@H](CC(=O)NCCCCc2ccccc2)[C@]2(C(=O)OCC)CCCCC/C=C/12	0.05%
CC1(C)CC(=O)CC2(C1)NCC(c1ccccc1Cl)c1c2[nH]c2ccccc12 (configuration not stated)	0.29%
CCOc1ccc(NC(=O)COc2ccc(S(=O)(=O)N3CCCC3)cc2)cc1	0.16%
Cc1cc([N+](=O)[O-])nn1Cc1ccc(F)cc1	0.68%
CC(=O)N1CCCN(C2=Nc3ccccc3Sc3ccccc32)CC1	0.25%
COC(=O)C1=C(C(=O)c2ccc(C)cc2)C(c2ccccc2)n2nnnc2N1 (configuration not stated)	-0.19%
Cc1ccc(CSc2nnc(SCC(=O)NN=Cc3cc(Br)ccc3F)s2)cc1	-0.39%
CCOc1c2ccc(C(=O)NCc3ccc4c(c3)OCO4)cc2nn1C	16.6% (active)
COC(=O)c1cc(C(=O)OC)cc(N2C(=O)CC(N3CCN(c4ccccc4)CC3)C2=O)c1 (configuration not stated)	-0.42%
CCC(=O)Nc1ccc2c(c1)C(=O)N(C)[C@H]1CC[C@H](CC(=O)NCCOC)O[C@@H]1CO2	-0.03%
CN[C@H]1C[C@H]2c3cc(N4CCOCC4)ccc3CCN2C[C@H]1[C@H](C)O	-0.23%

SMILES	activation
COC(=O)C1=NN(c2ccccc2)C2C(=O)N(c3ccccc3OC)C(=O)C12 (configuration not stated)	20.8% (active)
Cc1c(OC(C)C(=O)N[C@@H](Cc2ccccc2)C(=O)O)ccc2c3c(c(=O)oc12)CCCC3 (some centres not stated)	-18.9%
CCOC(=O)NN1C(=O)c2ccccc2NC1c1cccc(O)c1 (configuration not stated)	26.7% (active)
COc1ccc(-n2c(SCC(=O)Nc3ccccc3-c3ccccc3)nnc2-c2cccnc2)cc1	-0.23%
COC1=C[C@H](C(=O)NCCNC(C)=O)[C@H](C)[C@@H](c2ccccc2)CC1=O	0.74%
C=CCN1[C@H](CC(C)C)COc2cccc(N3CCCC3)c2S1(=O)=O	0.16%
COc1ccc(Cn2cc(CN3[C@@H](CC(C)C)COc4cc(Br)ccc4S3(=O)=O)nn2)cc1	0.02%
COC(=O)C1=C(C)N(C)C(=S)NC1c1cc(OC)ccc1OC (configuration not stated)	0.24%
COCc1cc(=O)[nH]c2cc(NC(=O)C(F)(F)F)c(C)cc12	466% (active)
CCOc1ccccc1C1C(C(=O)OC)=CN(C)C=C1C(=O)OC	46.1% (active)
CCCCOCCCNC(=O)C[C@H]1C[C@@]2(C(=O)OC)C(=C[C@H](COCc3ccccc3)O[C@@H]2C)N(Cc2cccc3ccccc23)C1=O	-0.35%
CCOc1ccc(-n2c(SCC(=O)Nc3cc(C)c(NC(=O)c4ccccc4)cc3OC)nnc2-c2cccs2)cc1	13.4% (active)
Cc1nc2ccccc2nc1CC(O)(c1ccccc1)c1ccccc1	-0.46%
Cc1ccc(O)c(CCc2ccccc2)n1	-0.18%
Cc1ccc(CCn2c3c(c4ccccc42)CN(C)CC3)cn1	-0.24%
COc1cc(C)ccc1OCC(=O)OCC(=O)c1ccc[nH]1	-0.43%
N[C@@H](Cc1ccccc1)C(=O)N1CCC[C@@H]1C(=O)N1CCC2CCN(S(=O)(=O)c3ccccc3)CC21 (some centres not stated)	0.77%
CCN1CCN(C(=O)Cn2nc(C)n3c(cc4c(OC)cccc43)c2=O)CC1	21% (active)
COc1ccnc(NC(=S)N2CCN(c3ncc(C(F)(F)F)cc3Cl)CC2)c1	0.32%
Cc1ccccc1NC(=O)COC(=O)c1ccc(Sc2ncn[nH]2)c([N+](=O)[O-])c1	0.34%
O=S1(=O)c2ccc(Br)cc2OC[C@H](Cc2ccccc2)N1Cc1cn(Cc2ccccc2)nn1	-0.03%
CC(C)=NN1C(=O)c2ccccc2NC1(C)C	13% (active)

SMILES	activation
Nc1ccc2nn(-c3ccc(Cl)cc3)nc2c1	64.3% (active)
COc1ccccc1NC(=O)C1=C(C)Nc2nnnn2C1c1cccc(Br)c1 (configuration not stated)	0.58%
O=C(c1cccc(N2CCCC2=O)c1)N1CCOCC1	-0.32%
Cc1cccn2c(=O)c3cc(C#N)c(=O)n(CCCN4CCOCC4)c3nc12	39.9% (active)
Cc1ccc(C(=O)c2coc3ccc(O)c(CN(C)C)c23)cc1	0.08%
Cc1cc(=O)oc2c3c(cc(OCC(=O)NCc4ccccn4)c12)OC(C)(C)CC3	12.5%
CCOC(=O)c1[nH]c2ccc(OC)cc2c1NC(=O)CCN1CCN(Cc2ccccc2)CC1	13.4% (active)
CCOC(=O)c1cc2c(=O)n3ccccc3nc2n(CC(C)C)c1=NC(=O)c1c(-c2c(F)cccc2Cl)noc1C	0.37%
Cc1ccc(-c2c(N)nc3ncccn23)cc1	1.47%
COc1ccc(C(=O)N2CCCN(C)CC2)c(OC)c1	-0.04%
CC(=O)Nc1ccc(S(=O)(=O)NCC(=O)OCc2cc(=O)oc3ccc4ccccc4c23)cc1	273% (active)
Cc1ccc(-c2nnc(SCC(=O)Nc3ccc(Oc4ccccc4)cc3)n2Cc2ccco2)cc1	-0.21%
Cc1cc(NS(=O)(=O)c2ccc(NC(=O)CSc3nnc(-c4ccc(C(C)(C)C)cc4)n3Cc3ccco3)cc2)nc(C)n1	0.49%
COCCN(CCOC)c1nc(N)c2c(N)nc3c(c2c1C#N)CC(=O)N3Cc1ccc(Cl)cc1	50.3% (active)
CCOC(=O)C1=C(O)/C(=C/c2ccc(OCC(=O)Nc3ccc(C)cc3)cc2)N=C1C	31.9% (active)
N#Cc1nc(-c2cccc3ccccc23)oc1N	56.1% (active)
Cc1c(NC(=O)C(C)OC(=O)c2ccccc2O)c(=O)n(-c2ccccc2)n1C (configuration not stated)	1.12%
COC(=O)[C@H](C(C)C)N1CCc2nnn(Cc3ccc(C)cc3)c2-c2ccccc2S1(=O)=O	-0.1%
CCOCCCNC(=O)c1cn(CC(C)C)c(=O)c2c1c1ccccc1n2C	-1.85%
COCC(C)OC(=O)c1c(N)n(CCCN2CCOCC2)c2nc3ccccc3nc12 (configuration not stated)	16.3% (active)
Nn1c(SCC(=O)N2c3ccccc3Sc3ccccc32)nnc1-c1n[nH]c2c1CCC2	0.49%
